Tg IFNy HTS – T. gondii growth inhibition with IFN-gamma, primary screen, cell-based | Toxoplasma gondii growth in IFN-gamma-treated host cells; hits give low values | activity change, negative = inhibition, % (no concentration beside the values) | hit rate 3.8% among 69,000; in the data active = activity change below about -70%, passing the limit was not always enough;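 note: host cells are HeLa cells infected with Toxoplasma gondii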
Numbers stand for hits; – = inactive; ! = not active in a repeat. The entries come from a sample that favours hits as a whole.

SMILES	Tg IFNy HTS
CC1=C(C(=O)Nc2ccc(Cl)c(Cl)c2)C2(CCN(Cc3ccccc3)CC2)OC1=O	-92.5
CC(=O)N1CCC2(CC1)CN(C(=O)c1ccco1)c1ccc(C)cc12	–
O=C(c1ccc(F)cc1)N1CCc2c([nH]c3ccccc23)C1c1cccnc1 (centres undefined)	–
CCC(C(=O)Nc1cnn(CC(=O)NC2CCCC2)c1)N1CCCCC1 (centres undefined)	–
O=C(O)Cn1cnc2ccccc2c1=O	–
CCCN1CC(NC(=O)c2nnc3n2CCCC3)CC1=O (centres undefined)	–
COc1ccc(OC)c(NC(=O)CN2C(=O)CCc3cc(Br)ccc32)c1	–
CC(C)Oc1ccc(NC(=O)c2cc(-c3cnc(-c4cccnc4)nc3)cn2C)cc1	–
C[C@@H]1CN([C@@H](C)CO)S(=O)(=O)c2ccc(C#CCC3CCCC3)cc2O[C@H]1CN(C)C(=O)c1cnccn1	–
Cc1cccc(-c2nnc(-c3nc(NCCc4cnc[nH]4)c4ccccc4n3)o2)c1	–
CN1CC2(CCN(C(=O)c3ccn(C(C)(C)C)c3)C2)OC1=O (centres undefined)	–
COc1ccc(-c2ccccc2)cc1-n1ccnc1-c1cnc[nH]1	-82
COc1ccc(CCNC(=O)C2C3C=CC4(CN(C5CCCC5)C(=O)C24)O3)cc1C (centres undefined)	–
CCN1CCC2(CN(CC(C)C)CC23CCN(C(=O)Cc2ccsc2)CC3)C1=O (centres undefined)	–
Cc1cc(C)n(C2CCN(C(=O)c3cc(-c4cccn4C)n[nH]3)C2)n1 (centres undefined)	–
COc1ccc2cc(Br)ccc2c1CC#N	-107.3
CCCc1ccc(C(=O)N2Cc3c(CN4CCCCC4)nn(C)c3C2)cc1	-79
CC(C)c1ccc2c(c1)CCC1[C@](C)(CN)CCC[C@]21C (some centres undefined)	–
O=C(c1ccc(Br)cc1)N1CCc2c([nH]c3ccccc23)C1c1ccc(F)cc1 (centres undefined)	-94
COc1cccc(-c2nc(CN(c3ccc(C)cc3)S(=O)(=O)c3cccs3)c(C)o2)c1OC	–
CC(CN(C)Cc1ccc2[nH]ccc2c1)N1CCOCC1 (centres undefined)	–
CCS(=O)(=O)N1CCC2(CC1)CC(OCC1CCOCC1)CO2 (centres undefined)	–
Cc1cc(C)n(Cc2nc(-c3ccc(NC(=O)CCc4ccccc4)cc3)oc2C)n1	–
O=C(c1ccccc1F)N1CCN(C(=O)[C@@H]2C[C@@H]3C=C[C@H]2C3)CC1	–
c1ccc2c(N3CCOCC3)nc(N3CCOCC3)nc2c1	–
SMILES	Tg IFNy HTS
CCN1c2cc(C)ccc2-n2cccc2C12CCN(C(=O)Nc1ccc(F)c(Cl)c1)CC2	–
CCCCNC(=O)c1nc(Nc2cccc(C)c2)c2ccccc2n1	–
CO[C@H]1CCN(c2ncc(F)cn2)C[C@@H]1Cc1ccccc1	–
Cc1ccsc1-c1nccn1CCN1CCCOC1=O	–
Cc1cccc(-c2noc(C(C)NC(=O)c3cn4cccc(C)c4n3)n2)c1 (centres undefined)	–
Cc1nc(-c2ccc(Cl)cc2)sc1CCNC(=O)c1ccccc1F	–
O=C(CSCCOc1ccccc1)N1CCOCC1	–
O=C(Cn1c(=O)cc(C(=O)N2CCCC2)c2ccccc21)Nc1ccc(F)cc1F	–
CCCN1C(=O)CCc2cc(NC(=O)C(CC)c3ccccc3)ccc21 (centres undefined)	-82
COc1ccc(OC)c(C(c2nnnn2C2CCCCC2)N2CCC(C(N)=O)CC2)c1 (centres undefined)	–
COc1ccc(Oc2cccc(Oc3ccc(OC)cc3)c2C#N)cc1	–
COc1ccccc1CNc1nc(-c2nnc(-c3cccc(C)c3)o2)nc2ccccc12	-90
COc1ccc(S(=O)(=O)NCCc2sc(-c3ccc(OC)c(OC)c3)nc2C)cc1C	–
O=S(=O)(NCCN1CCOCC1)c1cccc(C(F)(F)F)c1	–
N#Cc1ccc(OCc2c(Cl)sc3ccc(Cl)cc23)cc1	–
COCCN1CCC2(CC1)CC(NCc1ccc(C)s1)c1ccccc12 (centres undefined)	–
COc1ccc(C(=O)N2CCc3c([nH]c4ccccc34)C2c2cccnc2)cc1OC (centres undefined)	–
CC(C)(C)C(=O)N1CCN(c2cccc(Cl)c2)CC1	–
CC(=O)Nc1ccc(-c2cn(Cc3ccc(Cl)cc3)nn2)cc1	–
Cc1cn(-c2cc(NC(=O)c3ccc(C)c(Nc4nccc(-c5cccnc5)n4)c3)cc(C(F)(F)F)c2)cn1	-76.6!
Cc1ccc(Cc2cnc(NC(=O)C3COc4ccccc4O3)s2)cc1 (centres undefined)	–
